Measured values as given in PubChem BioAssay (NCI).
The panel holds about 83,000 compounds, 20% with a hit somewhere; the sample as a whole holds those more often.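 In brief: 96-well plates, 48 h treatment, single concentration, percent growth endpoint.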 A number with no mark means an inactive call. Activity calls are given as the source filed them. The calls were made as follows: active = growth percent below 10; inactive = the rest.

Key:
Assay in all cases: NCI-60 one-dose screen, 48 h (100 = growth as untreated, 0 = no growth, -100 = all killed)
Conditions in all cases: 10 µM unless noted
DU-145 prostate = test system: DU-145 prostate
K-562 leukemia = test system: K-562 leukemia
MALME-3M melanoma = test system: MALME-3M melanoma
MDA-MB-231 breast = test system: MDA-MB-231 breast
RXF 393 renal = test system: RXF 393 renal
SF-268 CNS = test system: SF-268 CNS
SF-295 CNS = test system: SF-295 CNS
SF-539 CNS = test system: SF-539 CNS
UACC-257 melanoma = test system: UACC-257 melanoma
M14 melanoma = test system: M14 melanoma
HCT-15 colon = test system: HCT-15 colon
HT29 colon = test system: HT29 colon
SNB-75 CNS = test system: SNB-75 CNS
SNB-19 CNS = test system: SNB-19 CNS
U251 CNS = test system: U251 CNS
PC-3 prostate = test system: PC-3 prostate
SK-MEL-5 melanoma = test system: SK-MEL-5 melanoma
UACC-62 melanoma = test system: UACC-62 melanoma
LOX IMVI melanoma = test system: LOX IMVI melanoma
SK-MEL-28 melanoma = test system: SK-MEL-28 melanoma

Structure (SMILES)	growth (DU-145 prostate)	growth (K-562 leukemia)	growth (MALME-3M melanoma)	growth (MDA-MB-231 breast)	growth (RXF 393 renal)	growth (SF-268 CNS)	growth (SF-295 CNS)	growth (SF-539 CNS)	growth (UACC-257 melanoma)	growth (M14 melanoma)	growth (HCT-15 colon)	growth (HT29 colon)	growth (SNB-75 CNS)	growth (SNB-19 CNS)	growth (U251 CNS)	growth (PC-3 prostate)	growth (SK-MEL-5 melanoma)	growth (UACC-62 melanoma)	growth (LOX IMVI melanoma)	growth (SK-MEL-28 melanoma)
COc1ccc(C2=NN(C=O)C(c3ccc(OS(=O)(=O)c4ccc(C)cc4)c(OC)c3)C2)cc1 (stereo not given)	72.8%	16%	45.9%	56.4%	82.7%	68.7%	41.6%	66.9%	42.9%	58.8%	61.8%	35%	68.9%	62.5%	60.3%	48.4%	6.93% (active)	50.1%	57.3%	75.5%
NNC(=O)Cc1ccccc1	104%	56.6%	99.7%	83.7%	126%	86.4%	79.7%	92.5%	122%	74.5%	82.7%	101%	77.8%	93.1%	91.8%	56.9%	96.9%	45.8%	50.7%	108%
N#Cc1c(N)n(C2OC(CO)C(O)C2O)c2ncnc(N)c12 (stereo not given)	-9.06% (active)	-28.6% (active)	-25.7% (active)	14.3%	-77.1% (active)	-18.8% (active)	4.21% (active)	-53.1% (active)	-37.8% (active)	-52% (active)	-4.45% (active)	2.5% (active)	-37.5% (active)	5.99% (active)	15.2%	-13.5% (active)	-33.4% (active)	-49.6% (active)	-52.4% (active)	-60.9% (active)
CCCCCCCCCCCCCCCc1cc(O)ccc1[N+](=O)[O-]	104%	67.7%	96.4%	69.2%	95%	91.6%	94.3%	103%	87.3%	93.1%	73.7%	107%	83.1%	99.9%	70.1%	59.5%	76.1%	67.9%	98%	102%
O=C(N=Nc1c(Cl)c(O)c2ccccc2c1O)C(=O)Nc1cccc(C(F)(F)F)c1	-38.7% (active)	57.6%	10.7%	56.6%	81.5%	68.2%	41.1%	102%	100%	32.8%	68.9%	73.6%	31.3%	92.6%	74.6%	58.2%	72.4%	83.2%	14.7%	101%
Cc1nc2c(-c3cnc(N)nc3)nc(N3CCOCC3)nc2n1C(C)C	13.4%	12.6%	-19.2% (active)	23.9%	-29.6% (active)	9.06% (active)	-36.1% (active)	-42.2% (active)	-23% (active)	4.2% (active)	10.7%	3.37% (active)	-38.8% (active)	10.6%	4.62% (active)	14.4%	-21.2% (active)	-39.9% (active)	-1.69% (active)	-10.1% (active)
Clc1ccc(-c2nc(Br)cn3ccnc23)cc1	91%	90.2%	103%	69.6%	90.4%	81.7%	93.4%	81.6%	95.8%	94.3%	86.1%	87.6%	91%	82.5%	78.2%	81.6%	80.7%	77.4%	77.8%	100%
O=C(Nc1ccc(Oc2ccc(NC(=O)Nc3ccccc3Cl)cc2)cc1)Nc1ccccc1Cl	24.2%	33.6%	66.7%	72.3%	-15.8% (active)	40.3%	71.2%	62.8%	60.5%	65%	38.9%	45.9%	58.2%	115%	24.6%	1.99% (active)	62.5%	45.9%	48.5%	-17.7% (active)
O=C(C(=O)c1cccnc1)c1cccnc1	121%	110%	118%	99.7%	136%	95.8%	116%	99.3%	95%	96.3%	120%	108%	107%	110%	112%	107%	105%	102%	100%	135%
C=C1NC(=O)C(C(C)CC)NC(=O)C2CSCC(NC(=O)CCC(=O)O)C(=O)NC(Cc3ccccc3)C(=O)NC(C)C(=O)NC(CC(C)CC)C(=O)NC(C(=O)NC(Cc3ccccc3)C(=O)N3CCCC3C(=O)N2)C(C)OC(=O)C(CO)NC(=O)C(C(O)COC)N(C)C(=O)C(C(C)C)NC(=O)C(CC(C)CC)NC1=O (stereo not given)	9.63% [6 µM] (active)	9.39% [6 µM] (active)	55.3% [6 µM]	35.1% [6 µM]	21.6% [6 µM]	25.5% [6 µM]	14.9% [6 µM]	-6.71% [6 µM] (active)	30.1% [6 µM]	5.52% [6 µM] (active)	15.8% [6 µM]	4.74% [6 µM] (active)	11.4% [6 µM]	21.3% [6 µM]	11.2% [6 µM]	22.1% [6 µM]	-44.8% [6 µM] (active)	39.8% [6 µM]	15.1% [6 µM]	60.2% [6 µM]
COC(=O)C(C)NC1=C(Cl)C(=O)C(NC(C)C(=O)OC)=C(Cl)C1=O (stereo not given)	101%	109%	72.2%	94.6%	101%	102%	99%	107%	86.4%	103%	92.6%	98.2%	86%	94%	98%	92%	79.2%	99.8%	91.1%	111%
COc1ccc(/C(=C\c2cc(OC)c(OC)c(OC)c2)C(=O)N2CCNCC2)cc1	112%	92.4%	108%	102%	99.2%	103%	104%	102%	91.3%	99%	104%	95.6%	83%	99.7%	94.6%	90.7%	93.4%	90%	87.5%	112%
COc1ccc(/C=C(/C(=O)N2CCN(c3ccccc3)CC2)c2cc(OC)c(OC)c(OC)c2)cc1O	4.21% (active)	6.23% (active)	60%	19.5%	20.4%	36.9%	7.72% (active)	-10.8% (active)	58.1%	3.13% (active)	12.8%	48.4%	67.8%	27.1%	8.04% (active)	23.4%	-13.7% (active)	27.1%	14.7%	62.3%
CC(=O)OC1Oc2ccccc2-c2oc3nc(=N)n(C)c-3cc21 (stereo not given)	191%	94.9%	119%	112%	144%	251%	125%	102%	113%	98.7%	104%	109%	112%	106%	113%	97.4%	108%	106%	103%	122%
COc1ccc(Nc2ncnc3c2sc2nc(C)cc(C)c23)cc1	102%	101%	94.5%	102%	104%	94.3%	112%	94.6%	93.2%	102%	96%	105%	74.4%	99.2%	103%	92.7%	99.8%	100%	96.7%	105%
Nc1nc(N)c2c(n1)NC(c1sc(Cl)nc1Cl)CC(c1ccccc1)=N2 (stereo not given)	75.1%	17.5%	26.8%	47.8%	43.8%	53.6%	35.2%	35.4%	68.6%	26.2%	27.9%	12.6%	30.1%	61.7%	33.3%	59.5%	33.5%	45.7%	41.5%	62.3%
O=C1/C(=C\c2cccn2C(=O)c2ccccc2)c2ccccc2N1c1c(Cl)cccc1Cl	102%	17.4%	82.6%	74.6%	71.7%	66.9%	97.6%	79.4%	90.7%	76%	64.7%	70%	71.9%	87.7%	72.8%	73.9%	83%	59.1%	37.5%	74.1%
CC(OC(=O)Nc1cccc(Cl)c1)C(=O)O (stereo not given)	113%	92.3%	116%	109%	98.4%	99.6%	75.3%	99.1%	91.5%	95.5%	104%	102%	84.6%	96.6%	102%	93%	107%	91.8%	96.9%	112%
C[C@@H]1C[C@H](N)C[C@H](c2ccncc2NC(=O)c2ccc(F)c(-c3c(F)cccc3F)n2)C1	80.4%	11.4%	-20.6% (active)	59.1%	23.2%	58.9%	71.9%	70.2%	-69.4% (active)	-30.8% (active)	52.4%	10.9%	40.5%	69.3%	42.6%	24.2%	-59.8% (active)	25.3%	33.1%	12.2%
CCOC(=O)C(=CNc1ccccc1Cl)C(=O)OCC	107%	54.3%	140%	104%	100%	94.3%	89.9%	102%	103%	113%	88.2%	89.1%	108%	97.1%	94.5%	95.8%	77.1%	72.4%	95.8%	116%
CC(C)NCCCCCNc1cc(O)cc2cccnc12	93.2%	67.6%	23.8%	26.6%	74.7%	89.2%	77.4%	71.5%	111%	88.2%	94.6%	54.2%	56.4%	107%	101%	92.4%	88.2%	94.5%	72.2%	91.6%
O=C(O)/C=C(\c1nc2ccc([N+](=O)[O-])cc2[nH]1)c1cc(Cl)ccc1O	39.9%	14.7%	6.7% (active)	13.1%	39.1%	32.2%	21.6%	26.3%	17.8%	25.8%	21.1%	36.2%	50.4%	18.5%	16.9%	14.1%	-28% (active)	-3.61% (active)	21%	20.8%
CCCCc1n(Cc2ccc3ccccc3n2)cc[n+]1Cc1ccc2ccccc2n1	40.8%	6.71% (active)	-2.99% (active)	9.88% (active)	20.8%	19.9%	25.2%	16.3%	-11.9% (active)	17.1%	87.8%	5.9% (active)	17.5%	10.4%	11.6%	16.2%	-76.3% (active)	-6.58% (active)	-22.2% (active)	16.1%
COc1cc(Nc2ccnc3ccc(Br)cc23)cc(OC)c1OC	59.1%	10.2%	46.7%	38%	2.9% (active)	47.6%	25.6%	12.7%	38.2%	14.3%	30.6%	14.2%	-4.34% (active)	32.9%	18.6%	26.7%	8.82% (active)	30.4%	32%	58.3%
O=C(O)Cn1ccc2ccccc21	119%	93.4%	96.7%	88.8%	114%	115%	113%	92.8%	113%	93.2%	111%	106%	91.1%	98.9%	108%	101%	98.7%	104%	91.8%	134%
